# From PubChem BioAssay (Tox21)
# Inconclusive results are not listed. Where a call stands in place of a potency, no number is given. Activity calls are given as the source filed them. Unless noted, calls come from the whole dose curve; as a rule, active = well fitted activation curve with a large enough effect in the repeat runs; inconclusive = weak or mixed curves; inactive = no such curve, though single readings can be large or run the other way.
# Tested on: not listed separately
# Assay: qHTS assay to identify small molecule agonists of the estrogen related receptor (ERR) signaling pathway (AID 1224820)
# Details: ERR reporter cell line, luciferase agonist mode; series mostly up to 46.1 µM
# In short: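 Following a 6 h settling period, 2,000 ERR cells per well receive DMSO-dissolved compounds by pin tool and incubate 18 h at 37 C; agonist activity is scored from One-Glo luminescence read 30 min post-addition.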
row,SMILES,Potency
1,O=C1NC(c2cccc([N+](=O)[O-])c2)=CCN1c1ccccc1O,inactive
2,Clc1ccc(N2CCN(Cc3c[nH]c4ncccc34)CC2)cc1,inactive
3,O=c1[nH]c(=S)[nH]c(-c2ccccc2)c1Cc1c(O)ccc2ccccc12,inactive
4,c1ccc2c(c1)CC(N1CCN(c3cccc4c3OCCO4)CC1)C2,inactive
5,CN(C)C(=O)[C@H](O)[C@H](Cc1ccccc1)NC(=O)c1cc2cc(Cl)ccc2[nH]1,inactive
6,COc1cc2nc(N3CCCN(C)CC3)nc(NC3CCN(Cc4ccccc4)CC3)c2cc1OC,inactive
7,COc1ccc(NC(=O)c2ccc(-c3ccc(-c4noc(C)n4)cc3C)cc2)cc1N1CCN(C)CC1,inactive
8,CN1CCC2(CCN3CCc4c(oc5ccccc45)C3C2)N(C)C1=O (stereo unspecified),inactive
9,CC(/C=C/c1cccc(Oc2ccc(F)cc2)c1)N(O)C(N)=O (stereo unspecified),inactive
10,O=C(Nc1ccncc1)c1cc([N+](=O)[O-])ccc1Cl,inactive
11,Cn1c(=O)c2[nH]c(C3CCCC3)nc2n(C)c1=O,inactive
12,CC(C)(C)[C@]1(O)CCN2C[C@H]3c4ccccc4CCc4cccc(c43)[C@@H]2C1,inactive
13,Cc1cc(Cl)ccc1OCCCC(=O)NO,inactive
14,CC(C)C[C@H](NC(=O)[C@@H](O)[C@H](N)Cc1ccccc1)C(=O)O,inactive
15,CC#CCOC(=O)c1c(C)nc2sc3c(c2c1N)CCC(O)C3 (stereo unspecified),inactive
16,COc1ccc(CCn2nnnc2C2(c3ccc(C)cc3)CC2)cc1,inactive
17,c1ccc(CN2CCC3(CCCc4ccccc43)CC2)cc1,inactive
18,C=CCN1CCc2c(cc(O)c(O)c2Cl)C(c2ccccc2)C1 (stereo unspecified),inactive
19,O=c1ccc2ccc(O)c(O)c2o1,inactive

row,SMILES,Potency
1,Cc1nn(-c2ccccc2)c(C)c1/C=N/N1CCN(Cc2ccccc2)CC1,inactive
2,Oc1cc2c(cc1O)CN(C(=S)NCCc1ccc(Cl)cc1)CCC2,inactive
3,O=C(Nc1nc2ccccc2n1CCN1CCOCC1)c1cccc([N+](=O)[O-])c1,inactive
4,O=C1Nc2ccc(I)cc2/C1=C/c1cc(Br)c(O)c(Br)c1,inactive
5,OC[C@H]1O[C@@H](n2cnc3cncnc32)[C@H](O)[C@@H]1O,inactive
6,OCc1ccc(-c2nn(Cc3ccccc3)c3ccccc23)o1,inactive
7,CC(C)(CO)Cc1cc(C(C)(C)C)c(O)c(C(C)(C)C)c1,inactive
8,S=C(S)N1CCCC1,inactive
9,C[C@H](Cc1ccc(O)c(O)c1)[C@@H](C)Cc1ccc(O)c(O)c1,inactive
10,COC(=O)C1=C(C)NC(C)=C(C(=O)OC)C1c1cccc(NC(=O)NCCCN2CCC(c3cccc(OC)c3)CC2)c1,inactive
11,COC(=O)[C@H](NC(=O)c1cc(-c2ccccc2)nc2ccccc12)c1ccccc1,inactive
12,CN(C)S(=O)(=O)c1ccc2c(c1)/C(=C/c1cc3c([nH]1)CCCC3)C(=O)N2,inactive
13,COc1ccccc1N1CCN(CCN2C(=O)CC3(CCCC3)CC2=O)CC1,inactive
14,COc1cc2c(cc1O)CC[C@@H]1[C@@H]2CC[C@]2(C)[C@@H](O)CC[C@@H]12,inactive
15,Nc1nc(SCc2ccc([N+](=O)[O-])cc2)c2ncn([C@@H]3O[C@H](CO)C(O)[C@H]3O)c2n1 (stereo partly specified),inactive
16,O=c1[nH]c2cc(C(F)(F)F)ccc2n1-c1cc(C(F)(F)F)ccc1O,inactive
17,Nc1nc(Cl)nc2c1ncn2[C@@H]1O[C@H](COP(=O)(O)OP(=O)(O)OP(=O)(O)O)C(O)[C@H]1O (stereo partly specified),inactive
18,N#C/C(=C\c1ccc(-c2cc(Cl)ccc2Cl)o1)C(=O)Nc1cccc2ncccc12,inactive
19,OC1(c2ccc(Cl)cc2)CCN(Cc2c[nH]c3ccccc23)CC1,inactive

# Tested on: estrogen-related receptor alpha (ERRalpha) with PGC-1alpha coactivator, human
# Assay: qHTS assay to identify small molecule antagonists of the estrogen related receptor signaling pathway with the pleiotropic PPARgamma coactivator (PGC) (AID 1224821; calls by dose curve; note: nearly all actives have a fitted effect of over 50% in size; note: potency is the fitted concentration of half-maximal effect)
# Details: ERR/PGC reporter cell line, luciferase, antagonist mode; series mostly up to 46.1 µM
# In short: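 Screening used NTP's PGC/ERR cells, dosed via pin tool with compound in DMSO alongside positive and negative controls. After 18 h at 37 C, One-Glo reagent sat 30 min at room temperature before luminescence detection.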
row,SMILES,Potency
1,O=C1NC(c2cccc([N+](=O)[O-])c2)=CCN1c1ccccc1O,inactive
2,Clc1ccc(N2CCN(Cc3c[nH]c4ncccc34)CC2)cc1,inactive
3,O=c1[nH]c(=S)[nH]c(-c2ccccc2)c1Cc1c(O)ccc2ccccc12,inactive
4,c1ccc2c(c1)CC(N1CCN(c3cccc4c3OCCO4)CC1)C2,inactive
5,CN(C)C(=O)[C@H](O)[C@H](Cc1ccccc1)NC(=O)c1cc2cc(Cl)ccc2[nH]1,inactive
6,COc1cc2nc(N3CCCN(C)CC3)nc(NC3CCN(Cc4ccccc4)CC3)c2cc1OC,28.7 µM (active)
7,COc1ccc(NC(=O)c2ccc(-c3ccc(-c4noc(C)n4)cc3C)cc2)cc1N1CCN(C)CC1,inactive
8,CN1CCC2(CCN3CCc4c(oc5ccccc45)C3C2)N(C)C1=O (stereo unspecified),inactive
9,CC(/C=C/c1cccc(Oc2ccc(F)cc2)c1)N(O)C(N)=O (stereo unspecified),inactive
10,O=C(Nc1ccncc1)c1cc([N+](=O)[O-])ccc1Cl,inactive
11,Cn1c(=O)c2[nH]c(C3CCCC3)nc2n(C)c1=O,inactive
12,CC(C)(C)[C@]1(O)CCN2C[C@H]3c4ccccc4CCc4cccc(c43)[C@@H]2C1,17.4 µM (active)
13,Cc1cc(Cl)ccc1OCCCC(=O)NO,inactive
14,CC(C)C[C@H](NC(=O)[C@@H](O)[C@H](N)Cc1ccccc1)C(=O)O,6.94 µM (active)
15,CC#CCOC(=O)c1c(C)nc2sc3c(c2c1N)CCC(O)C3 (stereo unspecified),inactive
16,COc1ccc(CCn2nnnc2C2(c3ccc(C)cc3)CC2)cc1,inactive
17,c1ccc(CN2CCC3(CCCc4ccccc43)CC2)cc1,inactive
18,C=CCN1CCc2c(cc(O)c(O)c2Cl)C(c2ccccc2)C1 (stereo unspecified),inactive
19,O=c1ccc2ccc(O)c(O)c2o1,inactive

row,SMILES,Potency
1,Cc1nn(-c2ccccc2)c(C)c1/C=N/N1CCN(Cc2ccccc2)CC1,inactive
2,Oc1cc2c(cc1O)CN(C(=S)NCCc1ccc(Cl)cc1)CCC2,inactive
3,O=C(Nc1nc2ccccc2n1CCN1CCOCC1)c1cccc([N+](=O)[O-])c1,inactive
4,O=C1Nc2ccc(I)cc2/C1=C/c1cc(Br)c(O)c(Br)c1,inactive
5,OC[C@H]1O[C@@H](n2cnc3cncnc32)[C@H](O)[C@@H]1O,15 µM (active)
6,OCc1ccc(-c2nn(Cc3ccccc3)c3ccccc23)o1,inactive
7,CC(C)(CO)Cc1cc(C(C)(C)C)c(O)c(C(C)(C)C)c1,inactive
8,S=C(S)N1CCCC1,3.22 µM (active)
9,C[C@H](Cc1ccc(O)c(O)c1)[C@@H](C)Cc1ccc(O)c(O)c1,inactive
10,COC(=O)C1=C(C)NC(C)=C(C(=O)OC)C1c1cccc(NC(=O)NCCCN2CCC(c3cccc(OC)c3)CC2)c1,31 µM (active)
11,COC(=O)[C@H](NC(=O)c1cc(-c2ccccc2)nc2ccccc12)c1ccccc1,inactive
12,CN(C)S(=O)(=O)c1ccc2c(c1)/C(=C/c1cc3c([nH]1)CCCC3)C(=O)N2,inactive
13,COc1ccccc1N1CCN(CCN2C(=O)CC3(CCCC3)CC2=O)CC1,inactive
14,COc1cc2c(cc1O)CC[C@@H]1[C@@H]2CC[C@]2(C)[C@@H](O)CC[C@@H]12,inactive
15,Nc1nc(SCc2ccc([N+](=O)[O-])cc2)c2ncn([C@@H]3O[C@H](CO)C(O)[C@H]3O)c2n1 (stereo partly specified),inactive
16,O=c1[nH]c2cc(C(F)(F)F)ccc2n1-c1cc(C(F)(F)F)ccc1O,inactive
17,Nc1nc(Cl)nc2c1ncn2[C@@H]1O[C@H](COP(=O)(O)OP(=O)(O)OP(=O)(O)O)C(O)[C@H]1O (stereo partly specified),inactive
18,N#C/C(=C\c1ccc(-c2cc(Cl)ccc2Cl)o1)C(=O)Nc1cccc2ncccc12,inactive
19,OC1(c2ccc(Cl)cc2)CCN(Cc2c[nH]c3ccccc23)CC1,inactive
